Screening results: PubChem BioAssay, National Center for Advancing Translational Sciences (NCATS)
Only some compounds are listed: those with a hit (about 6.6% of all), similar ones and a draw of the others.
HT1080 IDH1KD tx – kills HT-1080 cells with IDH1 knockdown | HT-1080 IDH1 knockdown viability, ATP luminescence, 48 h | Potency, µM (top dose mostly 46.1 µM), without a hit: at the top dose activity, negative = toxicity, most hits filed as cytotoxic | 2% of 360,000 active;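 note: 0% = DMSO wells and -100% = cell-free medium wells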
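Cytotoxicity counter-line: IDH1KD HT-1080, 48 h, CellTiter-Glo. Curves classed by r2, magnitude and activity.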
HT1080-NT tox – kills 2HG-producing HT-1080-NT fibrosarcoma cells; HT-1080-NT fibrosarcoma viability, CellTiter-Glo ATP luminescence, 48 h; Potency, µM (series often up to 46.1 µM), for the others: at the highest dose activity, negative = less viability, usual class: cytotoxic; 1.6% of 360,000 active;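 note: NT is the 2HG producing partner of a matched IDH1 knockdown line; 0% = DMSO-treated cells and -100% = media-only wells without cells; nearly all actives have a fitted effect of over 55% in size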
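Luminescent CellTiter-Glo readout after 48 hours of compound exposure at 37 degrees C defined viability of HT-1080-NT cells. Activity was normalized to DMSO wells and cell-free media wells; concentration-response curves were fitted and assigned curve classes.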
KB-V1 MDR tox – KB-V1 MDR subline cytotoxicity; Potency, µM (titrated, usually from 46.1 µM), most hits filed as cytotoxic; KB-V1 MDR cells viability, CellTiter-Glo, 72 h; 3.4% of 400,000 active; AID 1347076; note: % is set by controls: 0 for no effect and ±100 for the full control effect; nearly all actives have a fitted effect of over 60% in size
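Following 72 h at 37 degrees C with compound, KB-V1 cell viability was read by CellTiter-Glo luminescence, medium being phenol-red-free DMEM plus 10% FBS; concentration-response parameters came from normalized, curve-fitted qHTS data.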
KB-3-1 cytotox – kills parental KB-3-1 adenocarcinoma cells | KB-3-1 viability, CellTiter-Glo ATP luminescence, 72 h | 1.4% of 400,000 active | Potency, µM (doses to about 46.1 µM), usual class: cytotoxic; note: % is set by controls: 0 for no effect and ±100 for the full control effect; nearly all actives have a fitted effect of over 60% in size
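Screening of KB-3-1 cells (DMEM, 10% FBS, phenol-red free) ran from lowest to highest compound concentration; after 72 h at 37 °C viability was read luminescently and curves fitted.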
TGFb inhibitor – inhibitors of TGF-b signaling. AID 588855. HepG2 CAGA-GFP TGF-b/SMAD3 reporter, GFP fluorescence, 18 h; TGF-beta stimulated, 500 pg/mL final. Potency, µM (highest dose often 46.1 µM), without a hit: top-dose activity, negative = inhibition, usual class: inhibitors. 1.2% of 410,000 active; note: % is set by controls: 0 for no effect and ±100 for the full control effect; nearly all actives have a fitted effect of over 65% in size
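Per well, imaged GFP fluorescence of HEPG2 CAGA-GFP cells gives the signal; cells get compound, then TGF-beta (500 pg/mL final), 18 h at 37 degrees C; %Activity versus -TGF-beta and +DMSO controls.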
HepG2 tox – HepG2 cytotoxicity, counter-screen for TGF-b inhibitors. HepG2 CAGA-GFP viability, ATP luminescence, 18 h. 0.76% of 410,000 active. Potency, µM (doses to about 46.1 µM), for the others: top-dose activity change, negative = cytotoxicity, hits mostly cytotoxic
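HepG2 CAGA-GFP cells (1000/well, DMEM with 1% FBS) received compound, then TGF-beta at 500 pg/mL final, and were incubated 18 hours at 37 degrees C. Viability was read by CellTiter-Glo luminescence. Media-only wells were set as complete cell-killing and DMSO as no toxicity.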
An asterisk follows results filed as active; [ ] = remark or other dose. Calls come from the whole dose curve; as a rule, active = well fitted curve in the direction sought with a large enough effect; inconclusive = small, poorly fitted or top-dose-only effect, or another doubt; inactive = no such curve, though single readings can be large; an effect the other way counts as inactive or inconclusive. Potency is the fitted concentration of half-maximal effect.

How did CCOC(=O)c1cc(-c2ccc(OC)cc2)n(CCC(=O)NCc2ccccc2OC)c1C do in these assays?
KB-V1 MDR tox: inactive; KB-3-1 cytotox: inactive; TGFb inhibitor: inconclusive; HepG2 tox: -21%

Results for Cc1ccc(Nc2nc(-c3ccc(F)cc3)cs2)nc1 ?
HT1080 IDH1KD tx: -5%; HT1080-NT tox: -3%; KB-V1 MDR tox: inactive; KB-3-1 cytotox: inactive; TGFb inhibitor: 14%; HepG2 tox: -40%

What do the screens show for `CCCCOc1ccccc1C1CC(=O)Nc2ccc3ccccc3c21` (stereo not drawn)?
TGFb inhibitor: inconclusive; HepG2 tox: 11µM*

How did COc1ccc(-n2c(C)cc(/C=C3\SC(=S)N(Cc4ccco4)C3=O)c2C)cc1 do in these assays?
HT1080 IDH1KD tx: 12%; HT1080-NT tox: 1%; KB-V1 MDR tox: inactive; KB-3-1 cytotox: inactive; TGFb inhibitor: 23%; HepG2 tox: 0%

Results for Cn1c2c(c(=O)n(C)c1=O)C(C(F)(F)F)(C(F)(F)F)N=C(CCC1CCCCC1)N2 ?
HT1080 IDH1KD tx: inconclusive; HT1080-NT tox: inconclusive; KB-V1 MDR tox: inconclusive; KB-3-1 cytotox: 23µM*; TGFb inhibitor: inconclusive; HepG2 tox: -31%

What do the screens show for `Cc1cccc(N2CCN(C(=O)c3ccc4ncsc4c3)CC2)c1C`?
HT1080 IDH1KD tx: 5.8µM*; HT1080-NT tox: 2.6µM*; KB-V1 MDR tox: inconclusive; KB-3-1 cytotox: 4.6µM*; TGFb inhibitor: 0%; HepG2 tox: -37%

How did Cc1cc(C)c(NC(=O)CN(C)C(C)C(=O)N2CCc3ccccc32)c(C)c1 (stereo not drawn) do in these assays?
HT1080 IDH1KD tx: 7%; HT1080-NT tox: 4%; KB-V1 MDR tox: inactive; KB-3-1 cytotox: inactive; TGFb inhibitor: inconclusive; HepG2 tox: -31%

What do the screens show for `CC(=O)N1CCc2c(sc3c2c(=O)n(CCc2ccccc2)c(=O)n3Cc2ccc(F)cc2)C1`?
KB-V1 MDR tox: inconclusive; KB-3-1 cytotox: inconclusive; TGFb inhibitor: 11µM*; HepG2 tox: -63%

How did CCOC(=O)c1c(NC(=O)c2ccccc2C)sc2c1CCCC2 do in these assays?
TGFb inhibitor: 1%; HepG2 tox: -2%

Results for O=C1C2CCCN2C(=O)N1CCCCN1CCN(c2cccc(Cl)c2)CC1 (stereo not drawn) ?
HT1080 IDH1KD tx: -10%; HT1080-NT tox: -4%; KB-V1 MDR tox: 8.2µM*; KB-3-1 cytotox: inactive; TGFb inhibitor: -16%; HepG2 tox: -6%

What do the screens show for `c1ccc(CN2CCN(c3nc(-c4ccccn4)nc4ccccc34)CC2)cc1`?
HT1080 IDH1KD tx: -17%; HT1080-NT tox: 0%; KB-V1 MDR tox: inactive; KB-3-1 cytotox: inactive; TGFb inhibitor: 7%; HepG2 tox: -11%

What do the screens show for `Cc1ccc(S(=O)(=O)NC(C)(C)CN2CCC(Cc3ccccc3)CC2)cc1`?
HT1080 IDH1KD tx: inconclusive; HT1080-NT tox: inconclusive; KB-V1 MDR tox: inactive; KB-3-1 cytotox: inconclusive; TGFb inhibitor: 18µM*; HepG2 tox: -26%

How did CCN(CC)C(=O)c1cc(-c2ccc(Br)cc2)on1 do in these assays?
HT1080 IDH1KD tx: inconclusive; HT1080-NT tox: 25%; KB-V1 MDR tox: 5.2µM*; KB-3-1 cytotox: inactive; TGFb inhibitor: 23%; HepG2 tox: -16%

What do the screens show for `COCCNC(=O)c1ccc(-c2nc(CN3CCc4ccccc43)c(C)o2)cc1`?
KB-V1 MDR tox: 10µM*; KB-3-1 cytotox: inconclusive; TGFb inhibitor: -13%; HepG2 tox: -33%

Results for COc1cc(C(=O)OCC(C)=O)ccc1OCc1c(C)noc1C ?
HT1080 IDH1KD tx: 18µM*; HT1080-NT tox: inconclusive; KB-V1 MDR tox: inconclusive; KB-3-1 cytotox: 15µM*; TGFb inhibitor: -4%; HepG2 tox: 2%

Results for CC(=O)ON=C1C=CC(=C(C#N)c2ccccc2)C=C1 ?
HT1080 IDH1KD tx: 5.8µM*; HT1080-NT tox: 7.3µM*; KB-V1 MDR tox: 7.3µM*; KB-3-1 cytotox: 3.7µM*; TGFb inhibitor: inconclusive; HepG2 tox: -52%

What do the screens show for `S=C(NN=C1CCCCCC1)Nc1ccc(Cl)cc1`?
HT1080 IDH1KD tx: 10%[9.24 µM]; HT1080-NT tox: inconclusive; KB-V1 MDR tox: inactive; KB-3-1 cytotox: inactive; TGFb inhibitor: -11%; HepG2 tox: -2%

What do the screens show for `CCCCCc1cc(=O)oc2c(C(CCN(CC)CC)c3ccc(N(C)C)cc3)c(OC)cc(OC)c12` (stereo not drawn)?
HT1080 IDH1KD tx: -25%; HT1080-NT tox: 18µM*; KB-V1 MDR tox: inconclusive; KB-3-1 cytotox: inconclusive; TGFb inhibitor: inconclusive; HepG2 tox: -109%

How did CCOC(=O)c1c(NC(=O)C(=O)N/N=C/c2ccc(OCC)cc2)sc2c1CCCCC2 do in these assays?
HT1080 IDH1KD tx: 15%; HT1080-NT tox: 7%; KB-V1 MDR tox: 16µM*; KB-3-1 cytotox: inactive; TGFb inhibitor: -14%; HepG2 tox: -3%

What do the screens show for `COc1cccc(CNC(=O)CCc2c(C)c3cc4c(C)coc4cc3oc2=O)c1`?
KB-V1 MDR tox: inactive; KB-3-1 cytotox: inactive; TGFb inhibitor: 4%; HepG2 tox: -5%

Results for CCCCN1C[C@H](COC(=O)CCC)Oc2cccc(F)c2S1(=O)=O ?
HT1080 IDH1KD tx: 5%; HT1080-NT tox: 10%; KB-V1 MDR tox: inactive; KB-3-1 cytotox: inactive; TGFb inhibitor: -5%; HepG2 tox: 0%

What do the screens show for `CC(NC(=O)c1cccc(NC(=O)c2nsc3ccccc23)c1)c1ccccc1` (stereo not drawn)?
KB-V1 MDR tox: inactive; KB-3-1 cytotox: inactive; TGFb inhibitor: 12%; HepG2 tox: -27%

What do the screens show for `O=C(NC1CCCCC1)C(c1cccc2ccccc12)n1c(=O)c(-c2ccco2)nc2ccccc21` (stereo not drawn)?
HT1080 IDH1KD tx: -23%; HT1080-NT tox: -28%; KB-V1 MDR tox: inactive; KB-3-1 cytotox: inactive

How did Nn1cnc2scc(-c3ccc(Cl)cc3)c2c1=O do in these assays?
HT1080 IDH1KD tx: 2%; HT1080-NT tox: -6%; KB-V1 MDR tox: inactive; KB-3-1 cytotox: inactive; TGFb inhibitor: 5%; HepG2 tox: -24%

How did Cc1ccccc1C(=O)N/N=C/c1ccc([N+](=O)[O-])s1 do in these assays?
HT1080 IDH1KD tx: 8.9µM*; HT1080-NT tox: 20µM*; KB-V1 MDR tox: inconclusive; KB-3-1 cytotox: inactive; TGFb inhibitor: inconclusive; HepG2 tox: -109%

What do the screens show for `O=C(NCCO)c1ccc(Oc2ccc(C(F)(F)F)cc2[N+](=O)[O-])cc1`?
HT1080 IDH1KD tx: -8%; HT1080-NT tox: inconclusive; KB-V1 MDR tox: inactive; KB-3-1 cytotox: inactive; TGFb inhibitor: -4%; HepG2 tox: -72%
